In the supplement of paper PMC10811239:

system: LEGO organoid PTCC (PTEN-/-; TP53-/-; CDKN2A-/-; CDKN2B-/-); assay: bioluminescence (viable cell) signal fold change after vs before treatment, normalised to DMSO (ratio); higher = more tumour cell growth / less inhibition; settings: 10 µM; treatment time 6 days
Method: (§1)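 Luc2-labelled iPSC-derived glioblastoma-like organoids (LEGOs, genotypes PT = PTEN-/-;TP53-/-, PTCC = plus CDKN2A/B-/-, PTN = plus NF1-/-) were treated with 10 uM drug for 6 days (applied every other day) at 37 C. Bioluminescence imaging was done before treatment and 2 days after the last dose. BLI signals were normalised to the DMSO control on the same day and then to the pre-treatment signal (N=3).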

| Compound | bioluminescence |
| --- | --- |
| Cc1cc(C)nc(NS(=O)(=O)c2ccc(N)cc2)n1 [Sulfamethazine] | 0.645 |
| CCCCCCCCc1ccc(CCC(N)(CO)CO)cc1.Cl [Fingolimod hydrochloride] | 1.07 |
| FC(F)(F)C(Cl)Br (stereo not drawn) [Anestan] | 0.664 |
| COc1ccc([C@@H]2CC(=O)c3c(O)cc(O[C@@H]4O[C@H](CO[C@@H]5O[C@@H](C)[C@H](O)[C@@H](O)[C@H]5O)[C@@H](O)[C@H](O)[C@H]4O)cc3O2)cc1O [Hesperidin] | 0.805 |
| CCOC(=O)c1ccc(C#Cc2ccc3c(c2)C(C)(C)CCS3)nc1 [Tazarotene] | 1.42 |
| Nc1ncn([C@H]2C[C@H](O)[C@@H](CO)O2)c(=O)n1 [Decitabine] | 1.67 |

system: LEGO organoid PTN (PTEN-/-; TP53-/-; NF1-/-); assay: as above; settings: 10 µM; treatment time 6 days
Method: as §1

| Compound | bioluminescence |
| --- | --- |
| CN1CCN(CCCN2c3ccccc3Sc3ccc(C(F)(F)F)cc32)CC1.Cl.Cl [Trifluoperazine dihydrochloride] | 1.23 |
| Cc1nc(Nc2ncc(C(=O)Nc3c(C)cccc3Cl)s2)cc(N2CCN(CCO)CC2)n1 [Dasatinib] | 2 |
| O=C(O)c1cc(/N=N/c2ccc(S(=O)(=O)Nc3ccccn3)cc2)ccc1O [Sulfasalazine] | 0.504 |
| CCOc1nc2cccc(C(=O)OC(C)OC(=O)OC3CCCCC3)c2n1Cc1ccc(-c2ccccc2-c2nn[nH]n2)cc1 (stereo not drawn) [Candesartan Cilexetil] | 1.04 |
| O=C1CCc2ccc(OCCCCN3CCN(c4cccc(Cl)c4Cl)CC3)cc2N1 [Aripiprazole] | 0.284 |
| CC[C@@]1(O)C(=O)OCc2c1cc1n(c2=O)Cc2cc3c(CN(C)C)c(O)ccc3nc2-1.Cl [Topotecan hydrochloride] | 0.171 |
| CS(=O)(=O)c1ccc(C(=O)Nc2ccc(Cl)c(-c3ccccn3)c2)c(Cl)c1 [Vismodegib] | 0.888 |
| Cc1ccc(Nc2nccc(N(C)c3ccc4c(C)n(C)nc4c3)n2)cc1S(N)(=O)=O [Pazopanib] | 0.583 |
| O=C1Nc2ccc(Cl)cc2[C@@](C#CC2CC2)(C(F)(F)F)O1 [Efavirenz] | 0.908 |
| CCCCCOC(=O)Nc1nc(=O)n([C@@H]2O[C@H](C)[C@@H](O)[C@H]2O)cc1F [Capecitabine] | 6.04 |
| O=C1CCC(N2C(=O)c3ccccc3C2=O)C(=O)N1 (stereo not drawn) [Thalidomide] | 1.38 |
| Nc1nnc(-c2cccc(Cl)c2Cl)c(N)n1 [Lamotrigine] | 0.446 |
| C[C@H](C(=O)O)c1cccc(C(=O)c2ccccc2)c1 [(S)-(+)-Ketoprofen] | 0.728 |
| CC(=O)Nc1nnc(S(N)(=O)=O)s1 [Acetazolamide] | 2.04 |
| CC(=O)[C@H]1CC[C@H]2[C@@H]3CCC4=CC(=O)CC[C@]4(C)[C@H]3CC[C@]12C [Progesterone] | 1.12 |
| Nc1cccc2c1C(=O)N(C1CCC(=O)NC1=O)C2=O (stereo not drawn) [Pomalidomide] | 1.12 |
| Clc1ccc(COC(Cn2ccnc2)c2ccc(Cl)cc2Cl)c(Cl)c1.O=[N+]([O-])O (stereo not drawn) [Miconazole nitrate] | 1.21 |
| Cl.CN(C)CC\C=C1\c2ccccc2C=Cc2ccccc12 [Cyclobenzaprine hydrochloride] | 3.73 |
| Cc1cn([C@H]2C=C[C@@H](CO)O2)c(=O)[nH]c1=O [Stavudine] | 0.812 |
| CC(=O)NCCCS(=O)(=O)[O-].CC(=O)NCCCS(=O)(=O)[O-].[Ca+2] [Acamprosate calcium] | 1.11 |
| Nc1nc2c(ncn2COCCO)c(=O)[nH]1 [Aciclovir] | 4.45 |
| Cc1cccc(C)c1OCC(=O)N[C@@H](Cc1ccccc1)[C@@H](O)C[C@H](Cc1ccccc1)NC(=O)[C@H](C(C)C)N1CCCNC1=O [Lopinavir] | 0.66 |
| O=C([O-])Cc1ccccc1Nc1c(Cl)cccc1Cl.[Na+] [Diclofenac sodium] | 1.75 |
| Nc1ccn([C@@H]2CS[C@H](CO)O2)c(=O)n1 [Lamivudine] | 1.2 |
| CO[C@H]1/C=C/O[C@@]2(C)Oc3c(C)c(O)c4c(O)c(c(/C=N/N5CCN(C6CCCC6)CC5)c(O)c4c3C2=O)NC(=O)/C(C)=C\C=C\[C@H](C)[C@H](O)[C@@H](C)[C@@H](O)[C@@H](C)[C@H](OC(C)=O)[C@@H]1C [Rifapentine] | 1.39 |
| NC[C@H]1CC[C@H](C(=O)O)CC1 [Amstat] | 0.778 |
| CC(C)Nc1cccnc1N1CCN(C(=O)c2cc3cc(NS(C)(=O)=O)ccc3[nH]2)CC1.CS(=O)(=O)O [Delavirdine mesylate] | 1.76 |
